# The entries come from a sample that favours the strongest signals as a whole.
# B1: EUL D1A second (Oryza sativa) (protein)
# chain: GAATACTIGGVPVHTVRVFSAAGEDYCLTVRNGTACLAPKNPRDDYQHWIKDMRHSNKIRDEEGYPAFALVNKVTGEAIKHSTGQGHPVKLVPYNPEYQDESVLWTESKDVGKGFRCIRMVNNIYLNFDAFHGDKDHGGIHDGTEIVLWKWCEGDNQRWKILPWILEQKLISEEDLNSAVDHHHHHH
# How the values were obtained:
# Experiment in all cases: glycan array binding signal (z-score within array); higher = stronger binding
# Settings in all cases: glycan notation: IUPAC condensed, linker removed
# [1] = target: Fuc(a1-2)Gal(b1-3)GlcNAc(b1-3)Gal(b1-4)Glc
# In short: (§1)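 Glycan array data came from 3228 arrays in the Consortium for Functional Glycomics database, and only arrays with an available protein sequence were kept. Glycan names were put into IUPAC-condensed notation, and columns mapping to the same glycan were averaged. The binding signal is a within-array Z-score, averaged across arrays of one protein sequence run at different concentrations or buffers and across linkers. A negative Z-score can be read as non-binding.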
# [2] = target: Fuc(a1-2)Gal(b1-3)GlcNAc(b1-3)GalNAc
# In short: as §1
# [3] = target: Fuc(a1-2)Gal(b1-3)[Fuc(a1-4)]GlcNAc(b1-2)Man(a1-3)[Fuc(a1-2)Gal(b1-3)[Fuc(a1-4)]GlcNAc(b1-2)Man(a1-6)]Man(b1-4)GlcNAc(b1-4)[Fuc(a1-6)]GlcNAc(b1-4)[Fuc(a1-6)]GlcNAc
# In short: as §1
# [4] = target: Fuc(a1-2)Gal(b1-3)[Fuc(a1-4)]GlcNAc(b1-3)[Gal(b1-4)GlcNAc(b1-6)]Gal(b1-4)Glc
# In short: as §1
# [5] = target: Fuc(a1-2)Gal3S(b1-4)GlcNAc
# In short: as §1
# [6] = target: Fuc(a1-2)Gal6S(b1-3)GlcNAc6S
# In short: as §1
# [7] = target: Fuc(a1-2)[GalNAc(a1-3)]Gal
# In short: as §1
# [8] = target: Fuc(a1-2)[GalNAc(a1-3)]Gal(b1-4)GlcNAc
# In short: as §1
# [9] = target: Fuc(a1-2)[GalNAc(a1-3)]Gal(b1-4)GlcNAc(b1-3)Gal(b1-4)GlcNAc
# In short: as §1
# [10] = target: Fuc(a1-2)[GalNAc(a1-4)]Gal(b1-4)GlcNAc
# In short: as §1
# [11] = target: Fuc(a1-2)[GalNAc(b1-3)]Gal
# In short: as §1
# [12] = target: Fuc(a1-3)[Gal(b1-4)]GlcNAc(b1-2)Man
# In short: as §1
# [13] = target: Fuc(a1-3)[Gal(b1-4)]GlcNAc(b1-3)Gal(b1-4)[Fuc(a1-3)]GlcNAc
# In short: as §1
# [14] = target: Fuc(a1-3)[Gal(b1-4)]GlcNAc(b1-3)GalNAc
# In short: as §1
# [15] = target: Fuc(a1-3)[Gal(b1-4)]GlcNAc6S
# In short: as §1
# Gal(a1-3)GalNAc = target: Gal(a1-3)GalNAc
# In short: as §1
# Gal(a1-4)GlcNAc = target: Gal(a1-4)GlcNAc
# In short: as §1
# Gal(b1-3)Gal = target: Gal(b1-3)Gal
# In short: as §1
# [16] = target: Gal(b1-3)GalNAc(b1-3)Gal(a1-4)Gal(b1-4)Glc
# In short: as §1
# [17] = target: Gal(b1-3)GlcNAc(b1-3)Gal(b1-4)GlcNAc(b1-2)[Gal(b1-3)GlcNAc(b1-3)Gal(b1-4)GlcNAc(b1-6)]Man(a1-6)[Gal(b1-3)GlcNAc(b1-3)Gal(b1-4)GlcNAc(b1-2)Man(a1-3)]Man(b1-4)GlcNAc(b1-4)[Fuc(a1-6)]GlcNAc
# In short: as §1
# [18] = target: Gal(b1-3)GlcNAc(b1-3)Gal(b1-4)GlcNAc(b1-3)Gal(b1-4)GlcNAc(b1-2)[Gal(b1-3)GlcNAc(b1-3)Gal(b1-4)GlcNAc(b1-3)Gal(b1-4)GlcNAc(b1-6)]Man(a1-6)[Gal(b1-3)GlcNAc(b1-3)Gal(b1-4)GlcNAc(b1-3)Gal(b1-4)GlcNAc(b1-2)Man(a1-3)]Man(b1-4)GlcNAc(b1-4)[Fuc(a1-6)]GlcNAc
# In short: as §1
# Gal(b1-4)Gal = target: Gal(b1-4)Gal
# In short: as §1
# Gal(b1-4)GlcNAc(b1-2)Man = target: Gal(b1-4)GlcNAc(b1-2)Man
# In short: as §1
# [19] = target: Gal(b1-4)GlcNAc(b1-2)Man(a1-3)[Man(a1-6)]Man(b1-4)GlcNAc(b1-4)GlcNAc
# In short: as §1
# [20] = target: Gal(b1-4)GlcNAc(b1-2)[Gal(b1-4)GlcNAc(b1-4)]Man(a1-3)[GlcNAc(b1-4)][Gal(b1-4)GlcNAc(b1-2)[Gal(b1-4)GlcNAc(b1-6)]Man(a1-6)]Man(b1-4)GlcNAc(b1-4)GlcNAc
# In short: as §1
# [21] = target: Gal(b1-4)GlcNAc(b1-2)[Gal(b1-4)GlcNAc(b1-6)]Man(a1-6)[GlcNAc(b1-4)][Gal(b1-4)GlcNAc(b1-2)Man(a1-3)]Man(b1-4)GlcNAc(b1-4)GlcNAc
# In short: as §1
# [22] = target: Gal(b1-4)GlcNAc(b1-3)Gal(b1-3)GlcNAc
# In short: as §1
# [23] = target: Gal(b1-4)GlcNAc(b1-3)Gal(b1-4)Glc
# In short: as §1
# [24] = target: Gal(b1-4)GlcNAc(b1-3)Gal(b1-4)GlcNAc
# In short: as §1
# [25] = target: Gal(b1-4)GlcNAc(b1-3)Gal(b1-4)GlcNAc(b1-2)[Gal(b1-4)GlcNAc(b1-3)Gal(b1-4)GlcNAc(b1-6)]Man(a1-6)[Gal(b1-4)GlcNAc(b1-3)Gal(b1-4)GlcNAc(b1-2)Man(a1-3)]Man(b1-4)GlcNAc(b1-4)[Fuc(a1-6)]GlcNAc
# In short: as §1
binder,measurement,setting,value
B1,glycan array binding signal (z-score),[1],-1.01
same,glycan array binding signal (z-score),[2],-0.565
same,glycan array binding signal (z-score),[3],0.045
same,glycan array binding signal (z-score),[4],1.09
same,glycan array binding signal (z-score),[5],0.228
same,glycan array binding signal (z-score),[6],1.43
same,glycan array binding signal (z-score),[7],-0.789
same,glycan array binding signal (z-score),[8],-1.07
same,glycan array binding signal (z-score),[9],-0.086
same,glycan array binding signal (z-score),[10],0.772
same,glycan array binding signal (z-score),[11],-0.072
same,glycan array binding signal (z-score),[12],0.112
same,glycan array binding signal (z-score),[13],-0.106
same,glycan array binding signal (z-score),[14],0.566
same,glycan array binding signal (z-score),[15],-0.105
same,glycan array binding signal (z-score),Gal(a1-3)GalNAc,-1.42
same,glycan array binding signal (z-score),Gal(a1-4)GlcNAc,-1.01
same,glycan array binding signal (z-score),Gal(b1-3)Gal,-0.342
same,glycan array binding signal (z-score),[16],2.08
same,glycan array binding signal (z-score),[17],4.86
same,glycan array binding signal (z-score),[18],4.47
same,glycan array binding signal (z-score),Gal(b1-4)Gal,3.37
same,glycan array binding signal (z-score),Gal(b1-4)GlcNAc(b1-2)Man,1.59
same,glycan array binding signal (z-score),[19],-0.232
same,glycan array binding signal (z-score),[20],-0.986
same,glycan array binding signal (z-score),[21],-0.799
same,glycan array binding signal (z-score),[22],-0.245
same,glycan array binding signal (z-score),[23],-0.283
same,glycan array binding signal (z-score),[24],-0.532
same,glycan array binding signal (z-score),[25],3.31

# From the supplement of paper PMC8728848
